# Measured values as given in article PMC12864922, “TDP-43 directly inhibits mRNA accumulation in neurites through modulation of mRNA stability”.
# Over roughly 9,900 sequences, “r (bound/input frequency ratio)” has its median near 0.7; the highest 2% begin near 6.5. The entries come from a sample that favours the highest values as a whole.
# B1: ENSMUSG00000043670.158|Diras1 (ssRNA)
# RNA: GGGAGUUCUACAGUCCGACGAUCGCUUCGAUAUCCGCAUGCUACUGCUGAGAUAGAGACCUUGGCACAGUGGCACCUCGACAGCCACCCCGACUGGGGGUUUGGGGUGCUGAGGGUGGGGUGCCCAGCUGAGAGUCUAUCAGCAAAGUCCCUGUGUGCGGUGAUAGGACUAGUGGCUGCUGCCCUAGGGCUCUGACAGAAUCUGAGCCUCUUUGCUGGUCAUGUGUACUCUGGAGACUGUCCCCCAUGUCUGCCCUGAGUUACGGAGCCCCUGUGGUAUCUGCGAGACUGUCCAGGAGACUUGCUCUUGCGGUCGCACUAGUGUGGAAUUCUCGGGUGUCAAGG
# B2: ENSMUSG00000022095.20|Fam160b2|21:25;227:231 (ssRNA)
# RNA: GGGAGUUCUACAGUCCGACGAUCGCUUCGAUAUCCGCAUGCUAGGUGGGGGAAGAUUCCUGCCACACAACUUCUGCCCACGGGCAGUCUCCUGCCUGGCCAUGCUGCCACUCUGUCCUCCAUGCCGGGGACUUCAGCUGCAGGACACCUCACCUGUUGACCCCACGAGCUGAGGUUUCAAGGAGGUGCUGGCUCCUAAGGCAGUGGUAUUCUUGGAGCCUUUUAGAGGAGCUAGAGGAUGGCCAGUGAGCGCCUAGAUGCUGCCCUGCAACACAUGCGUGACUAUCUCUGCUAUAUUGUGACCCUCUUGCGGUCGCACUAGUGUGGAAUUCUCGGGUGUCAAGG
# B3: ENSMUSG00000035202.138|Lars2 (ssRNA)
# RNA: GGGAGUUCUACAGUCCGACGAUCGCUUCGAUAUCCGCAUGCUAAUAAAGGAUUUUAAAUUUUUUUACAAGUGAGAACCUAGCAUGUCAAGGUCCUAGGUUCCAUCUCCAACACGAAAAAAGCAAGGCAACUCUACCAAAGAAACUAAUUACAUACUUGUAUUCCCAAUAUGUGAGAAGCUGAGGAAGGAGGAUCAUGAGUUUAAAGCCAUCCUUGGUUACAUGAGACUCUUGUCUCAAAGAACUACCAGGGAUCCUAAUGGACAACAAAGGUUGAAAACCAUUGAAUUAAUAAAUGUUGUGAACUCUUGCGGUCGCACUAGUGUGGAAUUCUCGGGUGUCAAGG
# B4: ENSMUSG00000061578.722|Ksr2 (ssRNA)
# RNA: GGGAGUUCUACAGUCCGACGAUCGCUUCGAUAUCCGCAUGCUAUCUCUGAAUGUACGUGGGGGACUCCAACAGAUGUUGGGAGAAGACUCAAUAUGAGCAUACGGGGUCAUUGUUCAAUCCUGUAUCAAGACCUUGGAGUUGUCUAAGGCUGUGGGUUUUAAAUACCUGCUGCAGGCCUCCCAUCUCUGGCUCUUUGUUUCCACUCUGGCCCAAGUUUGAGUCUCCAUAUGGGCCCUUCCUGUCCUCAUGCCCUGCCUGUCUUCAUUCCACCCAUCCACCCUCCUAAGGAUUGGUCUUGUUCCCUCUUGCGGUCGCACUAGUGUGGAAUUCUCGGGUGUCAAGG
# B5: ENSMUSG00000058297.266|Spock2 (ssRNA)
# RNA: GGGAGUUCUACAGUCCGACGAUCGCUUCGAUAUCCGCAUGCUAUUUCCUUGAUAUAUUUGAUGAAGAAUUCCUUACCUGGGCCUCUGAUACCCUUUGGUACGCGUACGUGUGUGUGGCGCGUAUACGUGUGUGUGUGUGUGUGUGUGUGUGUGUGUGUGUGUGUGUGUGAGAGAGAGAGAGAGAGAGAGAGAGAGAGAGAGAGAGAAAGAGAGAGAGAAUGAGAGAGAAUGAGAGAGAGAAUACCCGAGGGCCACCCUGAUGCCCAGGAAGAGUGAGGGCAGCCCCCUGUGUGGUGGAAGAGGCUCUUGCGGUCGCACUAGUGUGGAAUUCUCGGGUGUCAAGG
# B6: ENSMUSG00000058297.267|Spock2 (ssRNA)
# RNA: GGGAGUUCUACAGUCCGACGAUCGCUUCGAUAUCCGCAUGCUAUGAUAUAUUUGAUGAAGAAUUCCUUACCUGGGCCUCUGAUACCCUUUGGUACGCGUACGUGUGUGUGGCGCGUAUACGUGUGUGUGUGUGUGUGUGUGUGUGUGUGUGUGUGUGUGUGUGAGAGAGAGAGAGAGAGAGAGAGAGAGAGAGAGAGAGAAAGAGAGAGAGAAUGAGAGAGAAUGAGAGAGAGAAUACCCGAGGGCCACCCUGAUGCCCAGGAAGAGUGAGGGCAGCCCCCUGUGUGGUGGAAGAGGCUGGGCCUCUUGCGGUCGCACUAGUGUGGAAUUCUCGGGUGUCAAGG
# B7: ENSMUSG00000058297.271|Spock2 (ssRNA)
# RNA: GGGAGUUCUACAGUCCGACGAUCGCUUCGAUAUCCGCAUGCUAUACCUGGGCCUCUGAUACCCUUUGGUACGCGUACGUGUGUGUGGCGCGUAUACGUGUGUGUGUGUGUGUGUGUGUGUGUGUGUGUGUGUGUGUGUGAGAGAGAGAGAGAGAGAGAGAGAGAGAGAGAGAGAGAAAGAGAGAGAGAAUGAGAGAGAAUGAGAGAGAGAAUACCCGAGGGCCACCCUGAUGCCCAGGAAGAGUGAGGGCAGCCCCCUGUGUGGUGGAAGAGGCUGGGCAGCUAGCUACUGGGGACCUUGUGCCUCUUGCGGUCGCACUAGUGUGGAAUUCUCGGGUGUCAAGG
# B8: ENSMUSG00000058297.268|Spock2 (ssRNA)
# RNA: GGGAGUUCUACAGUCCGACGAUCGCUUCGAUAUCCGCAUGCUAAUUUGAUGAAGAAUUCCUUACCUGGGCCUCUGAUACCCUUUGGUACGCGUACGUGUGUGUGGCGCGUAUACGUGUGUGUGUGUGUGUGUGUGUGUGUGUGUGUGUGUGUGUGUGAGAGAGAGAGAGAGAGAGAGAGAGAGAGAGAGAGAGAAAGAGAGAGAGAAUGAGAGAGAAUGAGAGAGAGAAUACCCGAGGGCCACCCUGAUGCCCAGGAAGAGUGAGGGCAGCCCCCUGUGUGGUGGAAGAGGCUGGGCAGCUAGCUCUUGCGGUCGCACUAGUGUGGAAUUCUCGGGUGUCAAGG
# B9: ENSMUSG00000031028.129|Tub (ssRNA)
# RNA: GGGAGUUCUACAGUCCGACGAUCGCUUCGAUAUCCGCAUGCUACCAAAUAUCUGAGUGGAUGGGGAUGAUAGGAGUCAUCCAGUAGACUCCCUACAUCAGGGCUCUCAGCAGCCCCAGCACAACACCUAUGACACACACACAGGAUCUAGGUCACCAUUCAAGUAAUGGUAUGCUUCAGGAAGAAUGUCCUCUCUGGGAAGACUCAGCUCCCAUUAUUGCCAGCAUGCCAUGAUCAGUGAGGGCUGUGUGCCAUGCUUAGGGGGAUGGCGCAGGGUGAGGGGAGCAGAGGAUAUUUUAGGGCCCUCUUGCGGUCGCACUAGUGUGGAAUUCUCGGGUGUCAAGG
# B10: ENSMUSG00000058297.78|Spock2 (ssRNA)
# RNA: GGGAGUUCUACAGUCCGACGAUCGCUUCGAUAUCCGCAUGCUACUCAGCCCAACACCUGGAAUCCCUGCCCUGCCUAAUCAGCCCUACCCCAUCCUGCCUUUCUUCCUUCCUCUUCUGAGGCCAGGGAGAGGGAGGGAGGGCAGGCAGCUGAAAGCUGAGCGUCCUCCCCAAAUUGGGCUGAUUUGAUAUGAAAGCCCCACCACGGUCUUGUGGUGAUGAGGCAGGACCUGUACACACAGCAAGGCUUACUAUCCGUCUCCUGACAUCCGAAGAGCUCGUCGCAGGUGUGUCUAAUGGCCCUUCUCUUGCGGUCGCACUAGUGUGGAAUUCUCGGGUGUCAAGG
# B11: ENSMUSG00000031028.156|Tub|40:45;125:130 (ssRNA)
# RNA: GGGAGUUCUACAGUCCGACGAUCGCUUCGAUAUCCGCAUGCUAAGCUCCCAUUAUUGCCAGCAUGCCAUGAUCAGUGAGGGCACACACCCAUGCUUAGGGGGAUGGCGCAGGGUGAGGGGAGCAGAGGAUAUUUUAGGGCCACAAGAGCUCAGAGGUAGCGGACCUCACACACGUUCACCAACAGCAAUGCUGAUCCCUGAGUAUAGGGCACAUGUCUCUUGGUUACCUCACUGGUUAAUGGCAGAGUUGAGAACCUCAAAUUCUUUUGUUCCUACUGUUGCCCAGAAACUAGACUCUCUGACCUCUUGCGGUCGCACUAGUGUGGAAUUCUCGGGUGUCAAGG
# B12: ENSMUSG00000028439.157|Fam219a (ssRNA)
# RNA: GGGAGUUCUACAGUCCGACGAUCGCUUCGAUAUCCGCAUGCUAUAGCUCAAAGUCCAGGAGCCAGGCUUCCAGAAAGGCUCUUCAAGAGCAAGCUUAAGGAAAUACAGUGAGCCAAGUGGCUGUAUGAUAUGGUAUGGUAUGGUAUGGUAUGGUAUGGUAUGGUAUGCACAUGUGUGUGCAUGUGUGUGUGCCUGUGUGUGUGCGUGUGCGUGUGUGUAUGUGUGUGCGUGUGUGUGUGUGUGUGUUGUACCCGAGUGUGUGUUGAGCCUAUCUGUCCAGGGAACCAGAUUGGUGUCCGAGAUCUCUUGCGGUCGCACUAGUGUGGAAUUCUCGGGUGUCAAGG
# B13: ENSMUSG00000028439.156|Fam219a (ssRNA)
# RNA: GGGAGUUCUACAGUCCGACGAUCGCUUCGAUAUCCGCAUGCUAUCACCCUAGCUCAAAGUCCAGGAGCCAGGCUUCCAGAAAGGCUCUUCAAGAGCAAGCUUAAGGAAAUACAGUGAGCCAAGUGGCUGUAUGAUAUGGUAUGGUAUGGUAUGGUAUGGUAUGGUAUGGUAUGCACAUGUGUGUGCAUGUGUGUGUGCCUGUGUGUGUGCGUGUGCGUGUGUGUAUGUGUGUGCGUGUGUGUGUGUGUGUGUUGUACCCGAGUGUGUGUUGAGCCUAUCUGUCCAGGGAACCAGAUUGGUGUCCUCUUGCGGUCGCACUAGUGUGGAAUUCUCGGGUGUCAAGG
# Molecular target: TDP-43 (Homo sapiens, UniProt Q13148 1-414)
# Assay: RNA Bind-n-Seq with designed 260-mer pool; 25 mM Tris-HCl, 150 mM KCl, 3 mM MgCl2, BSA (printed 500 mg/mL), 20 units/mL SUPERase IN; pH not stated; 500 nM RNA pool, 1 h, 4 C; TDP-43 5, 50, 500 nM; high values mean tight binding
# Details: protein: recombinant; tags: SBP (GST cleaved off with PreScission; pGEX-GST-SBP)
# Procedure, shortened: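 Streptavidin beads captured recombinant SBP-tagged TDP-43 at 5, 50 or 500 nM, and the beads were incubated for 1 h at 4 °C with 500 nM of an in vitro-transcribed pool of 260-nt 3′ UTR oligos in 25 mM Tris-HCl, 150 mM KCl, 3 mM MgCl2, BSA and SUPERase IN. After washing, bound RNA was eluted with biotin, reverse transcribed, PCR-amplified and sequenced. Binding is reported as R, the mapped-read-normalized abundance of each oligo in the bound sample divided by its abundance in the input. Two independent protein batches served as duplicates.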
# Chain of TDP-43 (Q13148 whole entry): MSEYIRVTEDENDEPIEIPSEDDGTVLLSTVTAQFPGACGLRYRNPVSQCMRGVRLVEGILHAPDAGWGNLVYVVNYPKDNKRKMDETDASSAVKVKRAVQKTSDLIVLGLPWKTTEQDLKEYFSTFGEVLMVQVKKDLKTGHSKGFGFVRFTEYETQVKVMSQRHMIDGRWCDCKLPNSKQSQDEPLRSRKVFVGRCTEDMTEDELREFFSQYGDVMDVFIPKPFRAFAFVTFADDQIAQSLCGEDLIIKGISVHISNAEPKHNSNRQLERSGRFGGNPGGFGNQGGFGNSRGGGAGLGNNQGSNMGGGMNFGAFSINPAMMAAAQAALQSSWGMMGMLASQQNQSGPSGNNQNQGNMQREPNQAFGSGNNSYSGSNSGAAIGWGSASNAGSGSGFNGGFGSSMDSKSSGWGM
row,Binder,binding signal
1,B1,0.372 R (bound/input frequency ratio)
2,B2,0.271 R (bound/input frequency ratio)
3,B3,0.101 R (bound/input frequency ratio)
4,B4,1.64 R (bound/input frequency ratio)
5,B5,5.83 R (bound/input frequency ratio)
6,B6,8.95 R (bound/input frequency ratio)
7,B7,8.28 R (bound/input frequency ratio)
8,B8,2.37 R (bound/input frequency ratio)
9,B9,0.521 R (bound/input frequency ratio)
10,B10,0.631 R (bound/input frequency ratio)
11,B11,0.266 R (bound/input frequency ratio)
12,B12,7.39 R (bound/input frequency ratio)
13,B13,6.74 R (bound/input frequency ratio)
